Values joined by “and” are separate entries in the source; they are usually repeats but may differ in a detail not shown here. Identical values can stand only once. Records with an inconclusive call do not appear. Where a call stands in place of a potency, no number is given. More than one record can exist for a structure, and the calls need not agree. Active and inactive are the calls of the source. Unless noted, calls follow the shape of the dose curve; as a rule, active = well fitted curve in the direction sought with a large enough effect in the repeat runs; inconclusive = weak or mixed curves; inactive = no such curve, though single readings can be large; an effect the other way counts as inactive or inconclusive.
How the values were obtained:
[1] = qHTS RealTime-Glo MT Cell Viability Assay in HEK293 cells - 0 hour (AID 1224880); also: top concentration of the series differs between compounds; nearly all actives have a fitted effect of over 45% in size
Procedure, shortened: (§1)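 qHTS format; HEK293 cells with NanoLuc/prosubstrate reagent, 37 C/5% CO2 for 5 h pre-dosing; compounds 23 nL in DMSO; luminescence at each time point reflects viable cells.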

[2] = A CellTox Green Cytotoxicity Assay to monitor cytotoxicity in HepG2 cells - 0 hour (AID 1224882); also: nearly all actives have a fitted effect of over 35% in size
Procedure, shortened: (§2)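 Continuous culture of HepG2 cells with a membrane-impermeant DNA dye; rising fluorescence marks dead cells. Compound exposure lasted up to 40 h at 37 C, with reads every 8 h from 0 h.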

[3] = A CellTox Green Cytotoxicity Assay to monitor cytotoxicity in HEK293 cells - 8 hour (AID 1224884); also: nearly all actives have a fitted effect of over 35% in size; also: potency is read from the fitted curve at half-maximal effect
Procedure, shortened: (§3)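 Each value comes from one timepoint of a single continuous run in which HEK293 cells with CellTox Green were exposed to compound for up to 40 h at 37 C, dye fluorescence rising with cell death.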

[4] = qHTS RealTime-Glo MT Cell Viability Assay in HepG2 cells - 16 hour (AID 1224885); also: nearly all actives have a fitted effect of over 50% in size; also: potency is read from the fitted curve at half-maximal effect
Procedure, shortened: (§4)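 HepG2 cells were seeded at 600 cells/well together with NanoLuc luciferase and a cell-permeant prosubstrate, preincubated 5 h at 37 C/5% CO2, then pin-dosed with compounds in DMSO. Nonlytic luminescence from viable cells was read at each time point.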

[5] = qHTS RealTime-Glo MT Cell Viability Assay in HEK293 cells - 24 hour (AID 1224886); also: nearly all actives have a fitted effect of over 50% in size; also: potency is read from the fitted curve at half-maximal effect
Procedure, shortened: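 HEK293 cells were seeded at 600 cells/well together with NanoLuc luciferase and cell-permeant prosubstrate, preincubated 5 h at 37 C/5% CO2, then given compound in DMSO by pintool. Luminescence from viable-cell prosubstrate reduction was read repeatedly over 40 h.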

[6] = A CellTox Green Cytotoxicity Assay to monitor cytotoxicity in HEK293 cells - 16 hour (AID 1224888); also: nearly all actives have a fitted effect of over 35% in size; also: potency is read from the fitted curve at half-maximal effect
Procedure, shortened: as §3

[7] = qHTS RealTime-Glo MT Cell Viability Assay in HepG2 cells - 0 hour (AID 1224889); also: nearly all actives have a fitted effect of over 50% in size; also: potency is read from the fitted curve at half-maximal effect
Procedure, shortened: as §4

[8] = A CellTox Green Cytotoxicity Assay to monitor cytotoxicity in HepG2 cells - 8 hour (AID 1224890); also: nearly all actives have a fitted effect of over 45% in size; also: potency is read from the fitted curve at half-maximal effect
Procedure, shortened: as §2

[9] = qHTS assay to identify small molecule antagonists of the androgen receptor (AR) signaling pathway using the MDA cell line in the presence of 0.5 nM R1881 - cell viability counter screen (AID 1259242); also: nearly all actives have a fitted effect of over 45% in size; also: potency is read from the fitted curve at half-maximal effect
Procedure, shortened: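 Fluorescence from CellTiter-Fluor, which reports protease activity of live cells, was read 30 min after reagent addition to MDA-kb2 cells that had been incubated 16 hr with compound and 0.5 nM R1881.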

[10] = biological target: Estrogen receptor (Homo sapiens) (UniProt P03372); assay: qHTS assay to identify small molecule antagonists of the estrogen receptor alpha (ER-alpha) signaling pathway using the BG1 cell line in the presence of 0.1 nM 17-beta-estradiol (AID 1259244); also: nearly all actives have a fitted effect of over 50% in size; also: potency is read from the fitted curve at half-maximal effect
Procedure, shortened: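 Quantitative high-throughput screen in VM7Luc4E2 cells: compound plus 0.1 nM E2 (final), 22 h, 37C, 5% CO2; ONE-Glo added, 30 min room temperature, luminescence measured.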

[11] = qHTS assay to identify small molecule phospholipidosis (PLD) inducers (AID 1259344; active = well fitted curve in the direction sought with a large enough effect; an effect the other way counts as inactive or inconclusive; also: potency is read from the fitted curve at half-maximal effect)
Procedure, shortened: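 HepG2 cells on collagen I, attached 4 h at 37 C, were co-treated with compound and LipidTOX Red dye for 24 h at 37 C, then fixed with paraformaldehyde plus Hoechst 33342 and imaged by high-content microscopy for phospholipid accumulation.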

[12] = qHTS assay to identify small molecule HDAC inhibitors (AID 1259364); also: nearly all actives have a fitted effect of over 45% in size; also: potency is read from the fitted curve at half-maximal effect
Procedure, shortened: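 Endogenous HDAC class I/II activity was measured in wild-type HCT-116 cells by HDAC-Glo luminescence after 2 h compound treatment.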

[13] = qHTS assay to identify small molecule HDAC inhibitors - cell viability counter screen (AID 1259365); also: nearly all actives have a fitted effect of over 50% in size; also: potency is read from the fitted curve at half-maximal effect
Procedure, shortened: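 HCT-116 (wild type), 1,500 cells/well, overnight 37C/5% CO2; compound in DMSO 2hr; CellTiter-Glo 30min RT; luminescence read.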

[14] = qHTS assay to identify small molecule agonists of the sonic hedgehog signaling (Shh) pathway - cell viability counter screen (AID 1259366); also: nearly all actives have a fitted effect of over 50% in size; also: potency is read from the fitted curve at half-maximal effect
Procedure, shortened: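 CellTiter-Fluor fluorescence read-out, 1 hr at 37C, added after 23hr compound exposure. Cells: 3T3 Gli1-Luc, an NIH/3T3 clone with stably integrated Gli1-Luc reporter, plated 4hr before compound.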

[15] = qHTS assay to identify small molecule antagonists of the sonic hedgehog signaling (Shh) pathway - cell viability counter screen (AID 1259367); also: nearly all actives have a fitted effect of over 55% in size; also: potency is read from the fitted curve at half-maximal effect
Procedure, shortened: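 NIH/3T3-derived Gli1-Luc reporter cells (2,000 per well) rested 4 hr at 37 C, then received DMSO compounds plus conditioned medium. After 23 hr of treatment, CellTiter-Fluor was added for 1 hr at 37C and fluorescence read.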

[16] = qHTS RealTime-Glo MT Cell Viability Assay in HEK293 cells - 8 hour (AID 1224887); also: nearly all actives have a fitted effect of over 50% in size; also: potency is read from the fitted curve at half-maximal effect
Procedure, shortened: as §1

[17] = qHTS assay to identify small molecule antagonists of the estrogen receptor alpha (ER-alpha) signaling pathway using the BG1 cell line in the presence of 0.1 nM 17-beta-estradiol - cell viability counter screen (AID 1259241); also: nearly all actives have a fitted effect of over 40% in size; also: potency is read from the fitted curve at half-maximal effect
Procedure, shortened: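 Live-cell protease activity (CellTiter-Fluor fluorescence, 30 min) was read in the same wells after VM7Luc4E2 cells had been exposed to compounds with 0.1 nM 17beta-estradiol for 22 hr at 37C.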

[18] = A CellTox Green Cytotoxicity Assay to monitor cytotoxicity in HepG2 cells - 32 hour (AID 1224883); also: nearly all actives have a fitted effect of over 50% in size; also: potency is read from the fitted curve at half-maximal effect
Procedure, shortened: as §2

[19] = A CellTox Green Cytotoxicity Assay to monitor cytotoxicity in HEK293 cells - 32 hour (AID 1224881); also: nearly all actives have a fitted effect of over 40% in size; also: potency is read from the fitted curve at half-maximal effect
Procedure, shortened: as §3

Sequence of Estrogen receptor (Homo sapiens) (P03372 whole entry, looked up): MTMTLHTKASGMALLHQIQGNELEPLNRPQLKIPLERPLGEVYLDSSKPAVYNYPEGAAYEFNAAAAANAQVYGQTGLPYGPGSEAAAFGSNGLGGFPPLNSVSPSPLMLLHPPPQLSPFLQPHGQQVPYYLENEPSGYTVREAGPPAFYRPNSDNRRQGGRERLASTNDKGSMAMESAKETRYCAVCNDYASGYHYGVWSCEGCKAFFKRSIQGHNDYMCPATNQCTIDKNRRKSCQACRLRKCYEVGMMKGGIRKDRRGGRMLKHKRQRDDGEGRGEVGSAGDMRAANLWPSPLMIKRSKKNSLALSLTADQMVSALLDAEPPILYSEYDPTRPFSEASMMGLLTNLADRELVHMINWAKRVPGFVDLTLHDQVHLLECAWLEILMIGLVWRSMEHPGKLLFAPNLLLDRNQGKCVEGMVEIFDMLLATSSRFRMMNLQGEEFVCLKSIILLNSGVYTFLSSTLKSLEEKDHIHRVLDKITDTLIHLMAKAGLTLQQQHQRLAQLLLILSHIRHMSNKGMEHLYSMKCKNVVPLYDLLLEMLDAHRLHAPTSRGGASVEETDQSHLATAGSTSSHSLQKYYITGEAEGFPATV

SMILES	Potency [1]	Potency [2]	Potency [3]	Potency [4]	Potency [5]	Potency [6]	Potency [7]	Potency [8]	Potency [9]	Potency [10]	Potency [11]	Potency [12]	Potency [13]	Potency [14]	Potency [15]	Potency [16]	Potency [17]	Potency [18]	Potency [19]
CC(C)c1nc(CN(C)C(=O)N[C@H](C(=O)N[C@@H](Cc2ccccc2)C[C@H](O)[C@H](Cc2ccccc2)NC(=O)OCc2cncs2)C(C)C)cs1	inactive	inactive	inactive	inactive	21.3 µM (active)	inactive	inactive	inactive	inactive	inactive	inactive and 10 µM (active)	inactive	inactive	6.68 µM (active)	7.5 µM (active)				
Oc1cc2c(cc1O)[C@H]1c3ccc(O)c(O)c3OC[C@@]1(O)C2	inactive	inactive		44.2 µM (active)	inactive		inactive	inactive				55.1 µM (active)	inactive	27.6 µM (active)	27.6 µM (active)	22.2 µM (active)	27.6 µM (active)		
Brc1cc2ccccc2c2ccccc12	inactive	inactive	inactive	inactive		inactive		inactive		inactive			inactive	inactive	inactive		inactive	inactive	
CN(C(=O)CN(CCO)CC(=O)N(C)C(C)(C)Cc1ccccc1)C(C)(C)Cc1ccccc1	inactive	inactive			19 µM (active)				inactive		inactive	inactive	inactive				inactive	23.9 µM (active)	
CN1CCCC(CC2c3ccccc3Sc3ccccc32)C1 (configuration not stated)		inactive	inactive		23.9 µM (active)	23.9 µM (active)				inactive		inactive	inactive			inactive	inactive	21.3 µM (active)	23.9 µM (active)
CCCCCCCCCCCCCCN(CCO)CCO		inactive	54.9 µM (active)	43.6 µM (active)	21.9 µM (active)	54.9 µM (active)	inactive	54.9 µM (active)	48.6 µM (active)			inactive	inactive	61.1 µM (active)	inactive		inactive	19.5 µM (active)	38.9 µM (active)
O=c1cc(-c2ccccc2)oc2ccc3ccccc3c12	inactive	inactive		inactive	inactive				inactive	inactive		0.137 µM (active)	17.2 µM (active)	inactive	inactive	inactive	inactive	21.9 µM (active)	
C(=C\c1ccccc1)/c1ccccc1	inactive	inactive	inactive		inactive		inactive	inactive	inactive	inactive		19.2 µM (active)	inactive	inactive	inactive	inactive	inactive	inactive	
COc1ccccc1N1CCN(CCCCNC(=O)c2ccc(-c3ccc(C(C)=O)cc3)cc2)CC1	inactive	inactive	inactive	inactive	1.69 µM (active)	inactive	inactive	inactive				inactive	inactive	inactive	inactive		inactive		
CN1C[C@H](C(=O)N[C@]2(C)O[C@@]3(O)[C@@H]4CCCN4C(=O)[C@H](Cc4ccccc4)N3C2=O)C[C@@H]2c3cccc4[nH]cc(c34)C[C@H]21	inactive	inactive	inactive		21.3 µM (active)	inactive	inactive	inactive	inactive			inactive	inactive		inactive	23.9 µM (active)			
CCCCCCCCC(CCCCCC)C(=O)O (configuration not stated)		inactive	inactive	inactive	inactive	inactive	inactive	inactive	inactive			inactive	inactive	inactive	inactive	inactive		61.6 µM (active)	inactive
C/C=C(/C(=C/C)c1ccc(O)cc1)c1ccc(O)cc1		inactive	inactive	inactive		inactive		15.1 µM (active)	inactive	inactive	inactive		inactive	inactive		inactive	inactive	16.9 µM (active)	inactive
OCCN1CCN(CCCN2c3ccccc3Sc3ccc(Cl)cc32)CC1		inactive		23.9 µM (active)	23.9 µM (active)			23.9 µM (active)	inactive	inactive		inactive	inactive	13.3 µM (active)	13.3 µM (active)		inactive	16.9 µM (active)	26.8 µM (active)
Nc1ccc(N=Nc2ccccc2)c(N)c1		inactive	inactive		42.7 µM (active)	inactive	inactive	inactive		inactive		1.5 µM (active)					26.7 µM (active)	inactive	inactive
C[C@@H]1CC(=O)NN=C1c1ccc(NN=C(C#N)C#N)cc1		inactive	inactive		inactive			inactive	11.9 µM (active)	inactive	inactive		inactive	13.3 µM (active)	13.3 µM (active)	inactive	21.1 µM (active) and 15 µM (active)	16.9 µM (active) and 10.7 µM (active)	inactive
CCCC(C(=O)OCCN(CC)CC)(c1ccccc1)c1ccccc1	inactive	inactive	inactive		21.3 µM (active)	inactive	inactive	inactive		inactive		inactive	inactive		inactive				
CCOC(=O)c1ccccc1C(=C1C=C(Br)C(=O)C(Br)=C1)c1cc(Br)c(O)c(Br)c1		inactive	inactive	inactive		inactive		inactive	inactive	inactive			inactive	inactive	inactive	inactive	inactive	inactive	inactive
CC(=O)NC1(c2cccc(F)c2)CCN(CC[C@@]2(c3ccc(Cl)c(Cl)c3)CN(c3ccccc3)C(=O)CO2)CC1	inactive	inactive	inactive		17.4 µM (active)		inactive	inactive	inactive			inactive		24.4 µM (active)		31 µM (active)	inactive	43.8 µM (active)	
CC1(CN2CCC(n3c(=O)[nH]c4ccccc43)CC2)OCc2ccccc2-n2cccc21 (configuration not stated)	inactive	inactive			19 µM (active)	inactive		inactive	inactive	29.8 µM (active)		inactive	inactive	inactive	inactive		inactive		
CC(=O)Nc1ccc(C)cc1C	inactive	inactive		inactive	inactive	inactive		inactive	inactive			inactive	inactive	inactive	inactive	inactive		inactive	
CC1(C)O[C@@H]2C[C@H]3[C@@H]4C[C@H](F)C5=CC(=O)C=C[C@]5(C)[C@H]4[C@@H](O)C[C@]3(C)[C@]2(C(=O)CO)O1		inactive	inactive		inactive	inactive		inactive	inactive	inactive	inactive	inactive		inactive	inactive	inactive	inactive	inactive	inactive
c1csc(SSc2cccs2)c1	inactive	inactive	inactive			inactive	inactive	inactive	inactive			inactive	inactive	43.3 µM (active)	43.3 µM (active)		inactive		
O=[N+]([O-])c1cc(C2CCCCC2)c(O)c([N+](=O)[O-])c1		inactive			13.8 µM (active)	inactive	38.8 µM (active)	inactive	15.3 µM (active)	7.67 µM (active)		inactive		24.3 µM (active)	24.3 µM (active)		27.2 µM (active)		inactive
C[C@@H](CN(C)C)CN1c2ccccc2Sc2ccccc21		inactive	inactive			inactive		inactive	inactive	inactive		inactive	inactive			inactive		26.8 µM (active)	13.4 µM (active)
Cc1cc2c(OCC(CNC(C)(C)C)OC(=O)c3ccccc3)cccc2[nH]1 (configuration not stated)	inactive	inactive	inactive	inactive		inactive	inactive	inactive		inactive	inactive	inactive	inactive	inactive	inactive	inactive	inactive		
Cc1cc(O)c(C)c(C)c1O	inactive	inactive	inactive			inactive		inactive	inactive	inactive		inactive	inactive	inactive	inactive			inactive	
CC1=C(CC=O)C(C)(C)CCC1		inactive	inactive	inactive	inactive	inactive	inactive	inactive	inactive					inactive	inactive	inactive	inactive	inactive	inactive

— PubChem BioAssay (Tox21)
